Pf Dd2 inh – blocks in vitro growth of P. falciparum Dd2. P. falciparum Dd2 growth, SYBR Green, 72 h. Potency, µM (top dose mostly 28.9 µM), for the others: at the highest dose activity, negative = inhibition, hits mostly inhibitors. 4.3% of 120,000 active; active means well fitted inhibition curve with a large enough effect;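 further: plate controls were DMSO vehicle for no effect and reference drug for full effect; nearly all actives have a fitted effect of over 65% in size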
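Infected erythrocytes (Dd2, 0.3% parasitemia, 2.5% hematocrit final) are added to compound in RPMI-1640/Albumax II medium, grown 72 h at 37C in low oxygen, then lysed with saponin/Triton-X containing SYBR Green and read by fluorescence.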
* = called active by the depositor; i = inactive; [ ] = another dose, or the depositor's remark. Shown is part of a subset that was picked to be rich in hits. Potency means the concentration at half of the fitted maximal effect.

SMILES | Pf Dd2 inh
COC(=O)CNC(=O)C1c2ccccc2C(=O)N(CC(C)C)C12CCCCC2 (stereo unspecified) | -7%
CCc1ccc(CNC(=O)c2cc3c(s2)-c2ccccc2OC3)cc1 | 11%
C=Cc1ccc(Cn2c(C)c(CNCc3ccccc3C)c(C(=O)O)c2C)cc1 | 2%
COc1ccc(Cl)cc1NC(=O)c1c(NCc2sccc2C)sc2c1CCCC2 | 13µM*
Cc1ccc(-c2cn3c(n2)CO[C@@H](CNCc2ccc(-c4ccccn4)cc2)C3)cc1 | 13µM*
O=C(NCCCN1CCc2ccccc2C1)C1Cn2cccc2C(=O)N1Cc1ccccc1 (stereo unspecified) | 0.89µM*
O=C(NCCc1ccncc1)C1CN(C(=O)Cc2ccc(F)cc2)CC12CCOCC2 (stereo unspecified) | -14%
Cc1cc(C(=O)N2CCC3(CC(=O)NC3=O)C2)c(-c2ccccc2)o1 (stereo unspecified) | 7%
O=C(c1ccc(F)cc1)N1CCCC(c2nn(-c3ccc(F)cc3)c(=O)[nH]2)C1 (stereo unspecified) | -22%
Cc1ccc(NC(=O)C2CCN(C(=O)c3ncn4c3COC(c3ccc(F)cc3)C4)CC2)cc1Cl (stereo unspecified) | -11%
Cc1ccc(-c2nc(CSc3nncn4c3cc3occc34)c(C)o2)cc1 | -12%
CCN(CCCNC(=O)c1cc2c(=O)[nH]c3ccc(C)cc3c2s1)Cc1ccccc1 | 7.9µM*
COCc1nncn1C1CCN(S(=O)(=O)c2ccc(Cl)cc2C)CC1 | -26%
CCOc1ccc(NC(=O)N2CCC(c3ccc(C)cc3)C2)cc1 (stereo unspecified) | i
Cc1ccccc1CNC(=O)c1ccc(Cn2c(SCc3cccc(F)c3)nc3cccnc32)cc1 | -16%
CNC(=O)[C@@H]1CN(C(=O)c2cc(F)ccc2F)C[C@H]1COC | 10%
Cc1ccc(Cl)cc1-n1ncc2c(NCCc3ccccc3)ncnc21 | i
CC(C)(C)CCN1CCCC(COc2ccccc2C(=O)N2CCCC2)C1 (stereo unspecified) | i
COc1ccc(NC(=O)C2CC(=O)N(c3n[nH]c4ccccc34)C2)cn1 (stereo unspecified) | -12%
O=C(Nc1cccc(F)c1)N1CCc2c(c3ccccc3n2CC2CC2)C1 | -8%
COc1ccccc1C(=O)N1CCC2(CC1)CN(c1ncccn1)CC2CO (stereo unspecified) | -6%
COCC(=O)N1CCC2(CC1)Nc1ccccc1NC2=O | -4%
CCc1nc2c(c(-c3ccc(OC)cc3)n1)CCN(C(=O)c1ccccn1)CC2 | 19%
CC1=C[C@@H](CNC(=O)C2CCCCC2)[C@H](C(C)C)C[C@H]1CC(=O)N1CCN(c2ccccn2)CC1 | 10µM*
COc1ccc(CNC(=O)C(C)C2CCOCC2)c(OC)c1 (stereo unspecified) | 11%
SMILES | Pf Dd2 inh
Cc1nn(-c2ccc(C(C)C)cc2)c(C)c1[C@@H]1C=C[C@@H](NC(=O)Nc2ccc(Cl)cc2)C1 | -3%
Cc1ccc(Nc2nnc(-c3ccc(C)c(S(=O)(=O)N4CCOCC4)c3)c3ccccc23)c(C)c1 | 7.9µM*
CC(C)(C)OC(=O)N1CCC(c2c(C(=O)Nc3ccc4c(c3)OCO4)cnn2-c2ccc(F)cc2F)CC1 | 13µM*
CCN(Cc1cnn(C)c1)C(=O)C1CCC(=O)N(Cc2cccc(OC)c2)C1 (stereo unspecified) | 28%
Cc1cccc(N2CCN(C(=O)c3cn(CC(C)C)c(=O)c4c3c3ccccc3n4C)CC2)c1C | 11µM*
CC(=O)Nc1ccc(CN2CCC3(CC2)CC(c2cccnc2)=NO3)cc1 | -8%
COC1CCC12CCN(C(=O)NC1CCCCC1)CC2 (stereo unspecified) | -14%
COc1cccc(C(=O)N[C@@H]2CN(S(C)(=O)=O)C[C@H]2CN(C)C)c1C | 22%
CCNC(=O)c1coc(COc2ccc3c(c2)C(c2ccc(F)cc2)N(C(=O)CC(C)C)CC3)n1 (stereo unspecified) | 1.4µM*
O=C(CC1CCCCC1)N1CCC(n2cc(-c3nc(-c4ccccc4)no3)nn2)CC1 | i
CCCOc1ccc(C2C(=O)N(C3CCCCC3)CC(=O)N2C2CCCCC2)cc1OC (stereo unspecified) | 24%
CN1CCN(C(=O)c2ccc3c(c2)N(Cc2cccc(Cl)c2)C(=O)c2ccccc2S3(=O)=O)CC1 | i
Cn1ccnc1CNCC1(COc2cnccn2)C[C@@H](O)[C@@H](O)C1 (stereo partly specified) | 15%
O=c1n(-c2ccc(F)cc2F)nc2n1CCN(Cc1ccc(C(F)(F)F)cc1)C2 | i
CCn1nccc1C(=O)N1CCCN(S(C)(=O)=O)c2ccccc21 | i
CCOc1ccc(-n2c(-c3ccccc3)c(C)n3c4c(=O)n(C)c(=O)n(C)c4nc23)cc1 | -7%
C#CCNC(=O)c1cc(-c2cccc(C(F)(F)F)c2)c2nncn2n1 | 14µM*
Cc1ccc2c(c1)c(=O)c(C(=O)c1ccc3c(c1)OCO3)cn2Cc1ccc(Cl)cc1 | 13µM*
Cn1c(COc2cccc(CN3CCCC3)c2Cl)nnc1C1CC(N)C1 (stereo unspecified) | -14%
O=C(NCCn1ccn2nc(-c3ccc(F)cc3)cc2c1=O)c1c(F)cccc1F | i
O=C1[C@H]2CN(Cc3cccc(Br)c3)C[C@H]2C(=O)N1Cc1ccc2c(c1)OCO2 | 1%
Cc1ccccc1CNC(=O)c1ccc(CSc2nc3cccnc3n2Cc2ccccc2)cc1 | -16%
COc1ccc(CN2CCCC(c3nn(-c4ccc(OC)cc4)c(=O)[nH]3)C2)cc1 (stereo unspecified) | i
Cc1cnc(C(=O)N[C@@H]2CCC[C@@H]2C(=O)NCc2ccccc2)cn1 | -2%
COc1cccc(N2C(=O)NC(=NC3CCCCC3)C23CCCN(C(=O)c2ccc(C)cc2)C3)c1 (stereo unspecified) | 13%
SMILES | Pf Dd2 inh
O=C(C[C@@H]1CCNC[C@@H]1Cc1cc(-c2ccccc2)on1)N1CCOCC1 | 10%[44.1 µM]
Cc1nc(CN2C(=O)OC3(CCN(C(=O)Cc4ccc(O)cc4)CC3)C2(C)c2ccccc2)cs1 (stereo unspecified) | i
Cn1cccc1C(=O)NCC(=O)N1CCCCCCNC(=O)CC1c1ccccc1 (stereo unspecified) | 14%
Cc1ccc(-n2nc(C)c3c(C(=O)Nc4ccccc4C(F)(F)F)cc(C)nc32)cc1 | -13%
CCOc1ccc(C(=O)N2CCC(c3nnc(Cn4cccn4)n3C)CC2)o1 | -14%
CC(=O)c1cccc(NC(=O)O[C@@H]2CO[C@H]3[C@@H]2OC[C@@H]3NC(=S)NC2CCCCC2)c1 | i
COc1ccc(CCNC(=O)CCCn2c(=O)c3ccccc3n(CC(=O)Nc3cccc(C)c3)c2=O)cc1OC | 10µM*
O=C(NCc1ccc(Cl)nc1)c1cn2c(n1)CN(C(=O)c1ccccc1F)CC2 | 7%
Cc1ccc(CNC(=O)c2nnn(Cc3ccc(F)cc3)c2N)cc1 | 3.2µM*
Cc1ccc(S(=O)(=O)c2nnn3c2nc(N2CCCC2)c2sccc23)cc1C | -5%
